Screens: PubChem BioAssay, National Center for Advancing Translational Sciences (NCATS)
Many of the other results were omitted from the sample, so hits are more common in it than they were.
Pf Dd2 inh: blocks in vitro growth of P. falciparum Dd2 | Potency, µM (series often up to 28.9 µM), for inactives: top-dose activity, negative = inhibition, actives largely listed as inhibitors | P. falciparum Dd2 growth, SYBR Green, 72 h | 120,000 compounds, 4.3% hits; active = well fitted inhibition curve with a large enough effect;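 also: plate controls were DMSO vehicle for no effect and reference drug for full effect; nearly all actives have a fitted effect of over 65% in size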
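Infected erythrocytes (Dd2, 0.3% parasitemia, 2.5% hematocrit final) are added to compound in RPMI-1640/Albumax II medium, grown 72 h at 37C in low oxygen, then lysed with saponin/Triton-X containing SYBR Green and read by fluorescence.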
Starred values were filed as active, the others as inactive; i = inactive; [ ] = another dose, or the depositor's remark. Potency is read from the fitted curve at half-maximal effect.

SMILES | Pf Dd2 inh
CC1=C[C@@H](CN2CCC(C(N)=O)CC2)[C@H](C(C)C)C[C@H]1Cc1nnc(-c2ccccc2F)o1 | i
Clc1ccc(CN2CCC3(CC2)CC(c2cccnc2)=NO3)cc1 | 19%
CN(C)CCN(C)[C@@H]1[C@H](O)[C@H](CO)O[C@@H]1CNC(=O)c1cccc(F)c1 | -3%
COc1ccccc1C(=O)Nc1ccc([C@@H](O)[C@H]2COCC(=O)N2Cc2ccccc2F)cc1 | i
Cc1ccc(CN2CCCOCCNC(=O)[C@@H]3CCCC[C@@H]32)s1 | 5µM*
Cc1ccc(C(=O)N2CCCC3(CCNCC3)CC2)cc1Cl | -14%
CN1CCN(c2ncnc3c2cnn3-c2cccc(Cl)c2)CC1 | i
COCCn1ncc(N2CCCC(CC(=O)NCCN3CCOCC3)C2)cc1=O (configuration not stated) | 31%
O=C(NC1CCCCC1)O[C@@H]1CO[C@H]2[C@@H]1OC[C@@H]2n1nnnc1SCc1ccco1 | i
O=C(Nc1ccccc1)N1CCCC(c2nc(CCOCC3CCCC3)no2)C1 (configuration not stated) | i
Cc1c(F)cccc1NC(=O)N1CCCC(c2noc(COc3ccccc3)n2)C1 (configuration not stated) | -86%
c1ccc(CN2CCc3c(sc4ncnc(N5CCOCC5)c34)C2)cc1 | 7.9µM*
COCCNC(=O)c1c(C)oc2c1CN(Cc1cccc(F)c1)CC2 | 5µM*
CC(Cn1ccnc1-c1cn(C2CCNCC2)nn1)Oc1cccnc1 (configuration not stated) | -6%
Cc1ccc(Cn2c(C3CCN(C(=O)c4ccc(C)cc4)CC3)n[nH]c2=O)cc1 | -24%
COCC1CN(C(C)=O)CC12CCN(C(=O)CN1CCCCCC1)CC2 (configuration not stated) | i
CN(C)c1cccc(-c2cnc(Nc3cccnc3)c3c2CCO3)c1 | 13µM*
CN(C)[C@@H]1[C@@H](NC(=O)C2(S(=O)(=O)c3ccccc3)CC2)[C@H]2CCO[C@H]21 | -15%
Cc1noc(C)c1[S+](=O)([O-])N1CCC2(CC1)Cc1ccccc1NC2=O | -11%
COC(=O)c1cc(NC(=O)c2ccc3c(c2)N(Cc2cccc(Cl)c2)C(=O)c2ccccc2S3=O)cc(C(=O)OC)c1 (configuration not stated) | 3.2µM*
COC1CCCN(c2ncnc3c2CCN(C(=O)c2ccoc2)CC3)C1 (configuration not stated) | -23%
CN(C1CCCCC1)S(=O)(=O)c1ccc2c(c1)c(=O)c(C(=O)NCc1ccc(F)cc1)cn2C | 30%
Cc1cnc(CC2CCN(S(=O)(=O)c3ccccc3)C2)n1C(C)C (configuration not stated) | 3.2µM*
CNc1ccc(-c2noc([C@@H]3CCCN3Cc3cccnc3)n2)cn1 | i
COC(=O)c1cccc(NC(=S)N[C@H]2CO[C@H]3[C@@H]2OC[C@H]3OC(=O)Nc2cccc(C(F)(F)F)c2)c1 | -10%
SMILES | Pf Dd2 inh
O=C1CCN(C2CCC2)CCCC(c2nc(-c3cccnc3)no2)CCN1 (configuration not stated) | -6%
COc1ccc(CN2CCC(CO)(CN3CCCC3)CC2)cc1C | i
CCc1ccc(C(=O)c2cn(CC(=O)Nc3ccc(F)c(F)c3)c3cc(OC)c(OC)cc3c2=O)cc1 | i
NC1CCN(C(=O)C2CCN(c3nc(-c4ccccc4)nc4c3CCC4)CC2)C1 (configuration not stated) | -4%
CN(C(=O)Nc1ccccc1)C1CCCc2ccccc21 (configuration not stated) | 16µM*
COc1cc2c(cc1OC)C(CNC(=O)c1ccc(C)cc1)N(C(=O)NC(C)C)CC2 (configuration not stated) | -2%
Cc1cnn(C)c1S(=O)(=O)NC1CC(c2cc(N3CCCC3)ncn2)C1 (configuration not stated) | -28%
C[C@@H](NC(=O)C1=C[C@@H](NC(=O)CC(C)(C)C)[C@@H](O)[C@H](O)C1)C(N)=O | 25%[44.1 µM]
CCN1c2cc(C(=O)Nc3ccc(Cl)c(C)c3)ccc2C(=O)N2CCCCC21 (configuration not stated) | -21%
Cc1ccncc1C(=O)N1CCn2c(nnc2[C@@H]2C[C@@H](O)CN2Cc2ccccc2)C1 | 40%
COc1cccc(N2C(=O)NC(=NC3CCCCC3)C23CCCN(CCC(C)C)C3)c1 (configuration not stated) | 11µM*
CCC(=O)N(C1CCOCC1)C1CCN(S(=O)(=O)c2ccccc2CC)CC1 | i
COc1ccccc1-c1nc(C(=O)NC2CC2)n2ccncc12 | -19%[44.1 µM]
O=C(CCC1CCCN(S(=O)(=O)c2ccccc2)C1)N1CCN(c2ccccn2)CC1 (configuration not stated) | i
COc1ccc(CNC(=O)C2CCc3nc(N4CCN(C(C)=O)CC4)sc3C2)cc1 (configuration not stated) | i
Cc1cccc(CN2CCOc3c(O)cc(-c4ccccc4C)cc3C2)n1 | 8.9µM*
COc1ccc(CN2CCC3(C2)C(=O)N(C)c2ccccc23)cc1 (configuration not stated) | -4%[44.1 µM]
COc1ccccc1CNc1nc2ccccc2c2nc(-c3cccnc3)nn12 | -24%
CNC(=O)c1ccc2c(c1)N(Cc1ccccc1Cl)C(=O)c1ccccc1S2 | i
COc1ccc(CN2CCC3(CC2)C(=NC2CCCC2)NC(=O)N3c2cc(F)cc(F)c2)cc1 | -12%
Cc1ccc(CN2COc3ccc4c(C)cc(=O)oc4c3C2)cc1 | 4µM*
COc1ccc(C(=O)N2CC(Oc3ccccc3-c3nc(-c4ccccc4)no3)C2)cc1 | 0.89µM*
O=C([C@@H]1C[C@H](Oc2ccccc2)CN1C(=O)c1cnccn1)N1CCOCC1 | -21%
COc1ccc(-c2noc(-c3ccc(N4CCCOCC4)nc3)n2)cc1 | i
Cc1c(CC(=O)NC2CCOCC2)c2c(n1CCc1ccccc1)CCCC2=O | 10µM*
SMILES | Pf Dd2 inh
C[C@]1(O)CCN(C(=O)c2cc(-c3ccsc3)n[nH]2)C[C@@H]1O | -9%
COc1ccc(NC(=O)O[C@@H]2C=C[C@H](c3c(C)nn(-c4ccc(C)c(Cl)c4)c3C)C2)cc1 | i
O=C(NC1C[C@H]2CC[C@@H](C1)N2C(=O)Cc1ccc(F)cc1)c1ccncc1 (some centres not stated) | i
O=C1NCc2ccccc2CC12CCN(Cc1ccccc1)CC2 | -27%
O=C(NC1CC1)c1ccccc1OC1CN(Cc2cccc(F)c2)C1 | -14%
COc1ccc(-c2ccc3ncc(Nc4cccc(Cl)c4)n3n2)cn1 | -7%[44.1 µM]
CCOC(=O)Cn1c(=O)n(-c2ccccc2OC)c2nc(-c3ccccc3C)nc(C(N)=O)c21 | 10µM*
COc1ccc(C(=O)N2CCC3(CC2)COc2ccccc2C(=O)N3)cc1 | 2.2µM*
Cc1ccccc1NC(=O)N1CCOCC1CC(=O)NCc1cccnc1 (configuration not stated) | 2%
CO[C@H]1[C@H](NC(=O)c2cc3ccccc3n2C)c2ccccc2C12CCNCC2 | 7.9µM*
